D1 PAM = potentiators of human D1 dopamine receptor; HEK293 TREx D1 cells, calcium flux, dopamine EC20 potentiation; hit rate 0.036% among 360,000; P21728; potentiation, % at 10 µM; AID 504651; in the data active = potentiation above about 30%; also: 0% is about no effect
Target sequence (P21728 whole entry, looked up): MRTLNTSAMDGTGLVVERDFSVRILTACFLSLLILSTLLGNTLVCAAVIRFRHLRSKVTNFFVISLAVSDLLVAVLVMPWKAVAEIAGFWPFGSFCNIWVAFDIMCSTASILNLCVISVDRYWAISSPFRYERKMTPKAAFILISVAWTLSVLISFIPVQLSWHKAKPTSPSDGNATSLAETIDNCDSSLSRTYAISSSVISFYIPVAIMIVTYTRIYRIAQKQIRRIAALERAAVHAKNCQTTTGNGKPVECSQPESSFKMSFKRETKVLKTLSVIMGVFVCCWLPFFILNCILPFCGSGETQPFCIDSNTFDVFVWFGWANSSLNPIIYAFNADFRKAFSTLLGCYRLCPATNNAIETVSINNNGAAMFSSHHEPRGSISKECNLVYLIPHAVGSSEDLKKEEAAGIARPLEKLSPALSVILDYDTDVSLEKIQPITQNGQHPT
TRHR PAM = allosteric enhancers of human TRH receptor. hit rate 0.66% among 360,000. enhancement, % at 2 µM. TRHR cells, fluo-8 calcium fluorescence, EC20 TRH enhancement. P34981; in the data active = enhancement above about 30%; also: 0% is about no effect
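Enhancer read-out: after compound pinning and an initial kinetic agonist-mode read, an EC20 of TRH (10 nM final) was injected and fluo-8 calcium signal (Ex 480/Em 530) followed at 1 s/cycle for 100 cycles in TRHR-expressing cells.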
D1 agonist = activates the human D1 dopamine receptor | P21728 | HEK293 T-REx D1 cells, calcium flux, agonist mode | activation, % at 2 µM | hit rate 1% among 360,000 | AID 504660; also: 0% is about no effect
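Tetracycline-induced HEK293 TREx D1 cells, force-coupled to calcium signalling, were dye-loaded with a no-wash calcium kit. Compound was pin-added after a 10 s baseline. Fluorescence was read kinetically at 1 cycle/s for 180 s, with calcium rises flagged as agonism.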
LDHA inh = inhibitors of human lactate dehydrogenase A; purified LDHA, NADH/diaphorase-resazurin fluorescence; hits give low values; activity change, % (values are at about 110 or 230 µM); hit rate 0.15% among 480,000; AID 1347041; P00338; in the data active = activity change below about -30%;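 also: plate controls were DMSO wells for no effect and wells without enzyme for full effect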
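Remaining NADH was detected by diaphorase (0.133 mg/mL) converting 37 µM resazurin to fluorescent resorufin, read at 0 and 20 minutes. The preceding 5-minute room-temperature reaction used 2 nM LDHA, 0.2 mM sodium pyruvate and 0.06 mM NADH at pH 7.4.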
TRHR agonist = agonists of human TRH receptor; P34981; TRHR cells, calcium flux fluo-8, FDSS agonist mode; activation, % at 2 µM; hit rate 0.18% among 360,000; AID 493084; also: 0% is about no effect
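TRHR-expressing cells loaded with fluo-8 calcium dye; 23 nL library compound pin-transferred, kinetic FDSS fluorescence (Ex 480/Em 530) recorded about 180 s for agonist-induced calcium release, before a 10 nM TRH EC20 addition for potentiator mode.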
D1 antagonist = human D1 dopamine receptor antagonism; P21728; HEK293 TREx D1 cells, calcium flux, dopamine EC80; hits give low values; activity change, negative = inhibition, % at 10 µM; hit rate 3.2% among 360,000; AID 504652; in the data active = activity change below about -30%; also: % is scaled to controls: 0 for no effect and ±100 for the full control effect
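Tetracycline-induced HEK293 Trex D1 cells, force-coupled to calcium, dye-loaded; compounds added and read 180 s, then EC80 dopamine added and calcium flux tracked kinetically another 180 s.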
Numbers without * were called inactive; / = no result given. Most compounds without a hit are left out; they make up all but 3.6% or so of the library. Rule as the data show it, unless noted: active = activation above about 30%; inactive = the rest.

SMILES | D1 PAM | TRHR PAM | D1 agonist | LDHA inh | TRHR agonist | D1 antagonist
O=C(C[n+]1cc(-c2ccc(Cl)cc2)n2c1CCC2)Nc1nc(-c2ccccc2)cs1 | -10 | 0 | 3 | 0 | 0 | -61*
CN(C)c1cccc(C(=O)N/C=C/n2cnc3cc(C(F)(F)F)ccc32)c1 | 5 | -7 | 0 | 4 | 0 | -39*
CCCn1nnc(NC(=O)c2cc3ccccc3o2)n1 | 9 | 6 | 4 | -4 | 0 | 6
O=C1CCCC2=C1C(c1c(Cl)cccc1Cl)n1nnnc1N2 (stereo unspecified) | / | / | / | 6 | / | /
O=C1/C(=C\c2ccco2)SC(=S)N1C1CCCCC1 | 34* | 9 | 2 | / | 0 | 23
N#Cc1ccccc1CSCCNC(=O)c1nccnc1N | / | / | / | 7 | / | /
CCOc1ccc(NS(=O)(=O)c2ccc3[nH]c4c(c3c2)CCCC4)cc1 | 1 | 6 | 0 | 1 | 0 | -52*
COc1cc(C(=O)N2N=C(C)CC2(O)C(F)(F)F)ccc1OC(F)F (stereo unspecified) | / | / | / | -3 | / | /
CC(C)(C)C(=O)COC(=O)c1ccc(F)cc1Cl | / | / | / | 3 | / | /
COc1ccc(CC(=O)Oc2ccccc2C)cc1 | -5 | 0 | 7 | -2 | -2 | -1
CCN(Cc1ccc(OC)c(OC)c1)C(=O)c1oc2ccc(Cl)cc2c1C | / | / | / | -18 | / | /
CN1CCN(C(=O)/C=C/c2ccc([N+](=O)[O-])o2)CC1 | -3 | -4 | 0 | 4 | 1 | -32*
CCCN(CCC)c1nc(-c2ccccc2F)nc2ccccc12 | 0 | -2 | 39* | 3 | 0 | 3
CN(C(=O)c1cccc(Cl)c1)c1nc2ccccc2o1 | / | / | / | 1 | / | /
CCNC(=S)NCCSc1ccc(Cl)cc1 | / | / | / | 4 | / | /
COc1ccccc1NC(C)=[N+](C)CCNS(=O)(=O)c1ccc(Cl)cc1 | -7 | 3 | 3 | -74* | 0 | -23
FC(F)(F)c1ccc(NC(=S)NCc2ccccc2)cc1 | -8 | -6 | 22 | -16 | 0 | -37*
Cc1ccc(CC(=O)Nc2ccc(N(C)C)cc2)cc1 | / | / | / | 21 | / | /
O=C(Nc1n[nH]c(C(F)(F)F)n1)C1CC1 | -4 | -4 | 3 | 4 | -1 | -34*
COc1ccc(/C=C/C(=O)OCC(=O)Nc2cc(S(=O)(=O)N(C)C)ccc2Cl)cc1 | -11 | -2 | 8 | -4 | 0 | -34*
O=C(CSc1ccncc1)Nc1ccc2ccccc2c1 | -9 | -2 | 14 | 7 | 0 | -31*
Cc1ccc(/C=N/NC(=O)c2nnn(-c3nonc3N)c2-c2cccs2)cc1 | 19 | 20 | 163* | -4 | 1 | 96
O=C(CSc1nnc(CNc2ccc(Cl)cc2)n1Cc1ccccc1)NCc1ccco1 | 0 | -5 | 6 | 5 | 4 | -32*
CCOc1ccccc1CNC(=O)Cn1nc(N2CCN(c3ccccc3)CC2)ccc1=O | 0 | -5 | 2 | 1 | 0 | -14
Cc1ccc(-c2nc(CSc3nnc(NC(C)(C)C)s3)co2)cc1 | / | / | / | 9 | / | /
SMILES | D1 PAM | TRHR PAM | D1 agonist | LDHA inh | TRHR agonist | D1 antagonist
COc1ccc(Nc2c3ccccc3nc3ccccc23)cc1 | -8 | 0 | 19 | 1 | 0 | -95*
Cc1ccc(CN2CCC(C(=O)c3ccc(F)cc3)CC2)cc1 | / | / | / | -4 | / | /
Nc1nc(-c2ccccc2)c(CC(=O)O)s1 | / | / | / | -5 | / | /
CCOc1ccc(CNC(=O)c2ccc(-c3nc(CS(=O)(=O)c4ccccc4)c(C)o3)cc2)cc1 | 2 | 0 | 1 | -35* | 1 | -3
Cc1cc(C)c(-c2csc(NC(=O)/C=C/c3cccs3)n2)c(C)c1 | -2 | -1 | 2 | -4 | 1 | -37*
CCCC(=O)N1CCN(c2oc(/C=C/c3cccc(OC)c3)nc2C#N)CC1 | / | / | / | 14 | / | /
COc1ccc(NCc2nc3scc(-c4cccs4)c3c(=O)[nH]2)cc1 | / | / | / | 9 | / | /
Cc1cc(=O)n2c(n1)NC(Nc1ccc(F)cc1)=NC2c1ccco1 (stereo unspecified) | / | / | / | -11 | / | /
Cn1cccc1/C=N\NC(=O)C1COc2ccc(C(C)(C)C)cc2O1 (stereo unspecified) | 0 | -11 | 0 | 0 | 1 | -16
COc1ccc(Br)c2c1-c1nc(NC(=O)c3ccccc3SC)sc1C2 | -8 | -9 | -1 | 10 | -1 | -36*
CCc1cccc(NC(=O)Cc2n[nH]c(=O)c3ccccc23)c1 | / | / | / | 0 | / | /
COc1cc(C(=O)COC(=O)CCCOc2ccc(Cl)cc2Cl)cc(OC)c1OC | / | / | / | 2 | / | /
CCN(CC)S(=O)(=O)c1cccc(S(=O)(=O)N2CCCCC2)c1 | -6 | -8 | 3 | -5 | 0 | -33*
Cc1cc(C)nc(NC(=O)/C=C/c2ccccc2Cl)c1 | 6 | -2 | 1 | 4 | -1 | -70*
Cc1cc(C(=O)Nc2ccc(C)c(I)c2)c(C)o1 | / | / | / | 0 | / | /
Cc1ccc(S(=O)(=O)C(CC(=O)c2ccccc2)C(=O)c2ccc(Cl)cc2)cc1 (stereo unspecified) | / | / | / | 4 | / | /
CCCNS(=O)(=O)c1ccc(NC(=O)Cc2cccs2)cc1 | -8 | 2 | 3 | -16 | 0 | -33*
Cc1cccc(Cn2nnc3c(=O)n(Cc4nc(-c5ccccc5C)no4)cnc32)c1 | / | / | / | -6 | / | /
CCOC(=O)c1ccccc1-n1c(C)cc(C2N=C(N)Nc3nc4ccccc4n32)c1C (stereo unspecified) | -6 | 1 | 2 | -5 | 0 | -36*
CC(=O)c1ccc(NC(=O)CN2CCN(S(=O)(=O)c3ccc4ccccc4c3)CC2)cc1 | / | 2 | 35* | -1 | 1 | -35*
COc1ccc(NC(=O)CSc2ncnc3c2nnn3-c2ccc(F)cc2)c(OC)c1 | -4 | -5 | 2 | -3 | 1 | -34*
Cc1ccc(C(CNS(=O)(=O)c2ccc(Cl)cc2)N2CCN(C)CC2)cc1 (stereo unspecified) | -10 | 0 | 43* | -1 | 1 | -34*
O=C(C[n+]1cc(-c2ccc(Cl)c(Cl)c2)n2c1CCC2)N1c2ccccc2Sc2ccccc21 | -7 | -7 | 1 | 0 | -1 | -39*
Cc1ccc(-c2nnc(SCC(=O)NCc3ccccc3)n2N)cc1 | / | / | / | 0 | / | /
O=C(Cn1nnc(-c2cccc(F)c2)n1)N(Cc1cccs1)c1ccc2c(c1)OCCO2 | / | / | / | -3 | / | /
